Columns and labels:
Test in all cases: PBM binding z-score (relative to random genomic background probes); higher = stronger binding; sequences stand for … in GC…GCGATTGACAGCGTAGAATGAAGG
[1] = system: FXR:RXRa (NR concentration 270 nM, RXRa partner concentration 90 nM)
Outline: (§1)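 On custom Agilent 4×180K arrays, double-stranded probes with 34-nt variable regions carried direct-repeat seeds, single-nucleotide variants, half-site ablations or random human genomic background. Ligand-free nuclear receptor dimers were applied for 1 h, and binding was read with antibodies against each partner (one per run). Binding z-scores come from regression-normalized fluorescence, with the random background probes as reference.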

[2] = system: LXRa:RXRa (NR concentration 270 nM, RXRa partner concentration 90 nM)
Outline: as §1

[3] = system: LXRa homodimer (NR concentration 270 nM)
Outline: as §1

[4] = system: LXRb:RXRa (NR concentration 270 nM, RXRa partner concentration 90 nM)
Outline: as §1

[5] = system: PPARa:RXRa (NR concentration 270 nM, RXRa partner concentration 90 nM)
Outline: as §1

[6] = system: PPARg:RXRa (NR concentration 180 nM, RXRa partner concentration 90 nM)
Outline: as §1

[7] = system: PPARg:RXRa 270nM:90nM, anti-RXR (NR concentration 270 nM, RXRa partner concentration 90 nM)
Outline: as §1

[8] = system: PPARg:RXRa 30nM:10nM, anti-RXR (NR concentration 30 nM, RXRa partner concentration 10 nM)
Outline: as §1

[9] = system: PPARg:RXRa 90nM:30nM, anti-RXR (NR concentration 90 nM, RXRa partner concentration 30 nM)
Outline: as §1

[10] = system: PPARg:RXRa DBDmut IVT, anti-RXR (DBD mutation: RXRa K156A/R161A, NR concentration 270 nM, RXRa partner concentration 90 nM)
Outline: as §1

[11] = system: PPARg:RXRa IVT, anti-PPARg (NR concentration 270 nM, RXRa partner concentration 90 nM)
Outline: as §1

[12] = system: PPARg homodimer (NR concentration 180 nM)
Outline: as §1

[13] = system: PXR:RXRa (NR concentration 270 nM, RXRa partner concentration 90 nM)
Outline: as §1

[14] = system: PXR homodimer (NR concentration 270 nM)
Outline: as §1

[15] = system: RARa:RXR (NR concentration 270 nM, RXRa partner concentration 90 nM)
Outline: as §1

[16] = system: RARa homodimer (NR concentration 270 nM)
Outline: as §1

[17] = system: RARb:RXRa (NR concentration 270 nM, RXRa partner concentration 90 nM)
Outline: as §1

| Sequence | PBM binding z-score [1] | PBM binding z-score [2] | PBM binding z-score [3] | PBM binding z-score [4] | PBM binding z-score [5] | PBM binding z-score [6] | PBM binding z-score [7] | PBM binding z-score [8] | PBM binding z-score [9] | PBM binding z-score [10] | PBM binding z-score [11] | PBM binding z-score [12] | PBM binding z-score [13] | PBM binding z-score [14] | PBM binding z-score [15] | PBM binding z-score [16] | PBM binding z-score [17] |
| --- | --- | --- | --- | --- | --- | --- | --- | --- | --- | --- | --- | --- | --- | --- | --- | --- | --- |
| CCGAGTCGGTTACGAGGGGGCATTCAGTGCGAAT | 0.716 | 4.66 | 1.26 | 4.05 | 1.74 | -0.00257 | 0.709 | -0.212 | 0.329 | 0.193 | 0.806 | 0.506 | 2.86 | 5.49 | 1.77 | 0.0912 | 1.12 |
| CGATGTAGGTTAAGGGGGTCATTCAGTTTGAAAG | 5.57 | 4.7 | 3.53 | 6.23 | 5.85 | 8.23 | 7.56 | 6.22 | 7.61 | 7.27 | 7.49 | 5.88 | 6.1 | 13.5 | 6.18 | 4.27 | 3.65 |
| TCGAGTAGGATACGGGGGCATTCAGGGATGAAGA | 1.26 | 1.43 | 0.346 | 3.58 | 2.35 | 1.24 | 2.72 | 2.22 | 2.53 | 1.6 | 3.19 | 0.663 | 2.12 | 0.916 | 2.17 | 0.237 | 1.25 |
| TCGGGTAGGTTACGGGGGCATTCAGGGATGAAGA | 3.9 | 4.06 | 2.17 | 5.75 | 4.69 | 5.73 | 5.54 | 3.74 | 4.7 | 4.27 | 6.24 | 3.68 | 4.2 | 3.72 | 4.12 | 1.88 | 3.35 |
| CCGACTAGGTTACGAGGGGGCATTCAGTGCGAAT | 2.03 | 6.99 | 1.82 | 6.19 | 3.16 | 2.68 | 3.48 | 1.66 | 2.47 | 4.63 | 4.93 | 1.66 | 4.6 | 5.23 | 2.64 | 0.38 | 2.02 |
| CCGAGTAGGTTACGAGGAGGCATTCAGTGCGAAT | -0.167 | 4.4 | -0.319 | 0.864 | 1.26 | 0.943 | 1.25 | -0.283 | 0.832 | 4.34 | 3.39 | -0.438 | 0.196 | -0.429 | 0.244 | -0.663 | 0.685 |
| CTATGTACGTTAAGGGGGTCATTCAGTTTGAAAG | 4.34 | 4.93 | 2.68 | 6.5 | 5.53 | 3.31 | 5.19 | 3.25 | 4.57 | 3.42 | 5.2 | 3.11 | 5.68 | 9.08 | 5.5 | 1.37 | 3.45 |
| CCGAGTAGGTTTCGAGGGGGCATTCAGTGCGAAT | 1.41 | 2.96 | 1.18 | 4.53 | 2.37 | -0.183 | 1.67 | 0.107 | 1.44 | 2.27 | 2.41 | 1.58 | 3.09 | 5.29 | 1.88 | 0.558 | 1.28 |
| CTATGTAGGTTAAGAGGGTCATTCAGTTTGAAAG | 2.95 | 3.05 | 1.07 | 2.93 | 4.89 | 5.88 | 5.47 | 2.95 | 4.99 | 7.34 | 7.14 | 2.35 | 3.96 | 5.84 | 3.56 | 0.734 | 2.63 |
| CGGAGTAGGTTACGAGGGGGCATTCAGTGCGAAT | 3.18 | 7.21 | 1.72 | 6.48 | 4.04 | 4.95 | 5.18 | 2.85 | 4.32 | 6.26 | 7.82 | 1.69 | 5.02 | 6.07 | 3.15 | 0.639 | 2.54 |
| CTATGTAGGTTATGGGGGTCATTCAGTTTGAAAG | 5.57 | 5.53 | 4.32 | 6.32 | 6.04 | 8.27 | 7.54 | 5.25 | 7.06 | 7.32 | 7.49 | 4.13 | 6.22 | 12.9 | 6.28 | 1.72 | 3.67 |
| TCGAGTAGGTTACGGGGGCCTTCAGGGATGAAGA | 1.17 | 1.71 | 0.239 | 4.15 | 2.99 | 2.78 | 3.68 | 1.85 | 2.72 | 4.03 | 4.68 | 0.342 | 1.52 | 0.275 | 1.48 | -0.236 | 1.58 |
| TCGCGTAGGTTACGGGGGCATTCAGGGATGAAGA | 2.62 | 3.1 | 0.819 | 5.1 | 4.31 | 4.62 | 4.92 | 3.28 | 3.93 | 2.78 | 4.58 | 1.25 | 3.16 | 1.49 | 3.42 | 0.315 | 2.72 |
| TCGAGCAGGTTACGGGGGCATTCAGGGATGAAGA | 2.74 | 2.64 | 0.7 | 4.88 | 4.14 | 4.31 | 4.37 | 2.24 | 3.46 | 2.41 | 4.12 | 1.23 | 3.03 | 0.942 | 3.16 | 0.368 | 2.53 |
| TCGAGTAGGTTACCGGGGCATTCAGGGATGAAGA | 0.549 | 0.561 | -0.39 | 0.585 | 2.27 | 2.79 | 2.86 | 1.46 | 2 | 3.7 | 4.46 | 0.533 | 0.554 | -0.524 | 0.534 | -0.856 | 1.22 |
| CCGAGTAGGTTACGAGTGGGCATTCAGTGCGAAT | 0.0253 | 3.62 | -0.367 | 0.771 | 1.09 | 0.765 | 1.33 | -0.376 | 0.662 | 4.82 | 3.49 | 0.313 | 0.0829 | -0.15 | 0.124 | -0.322 | 0.921 |
| CTATGTAGGTTGAGGGGGTCATTCAGTTTGAAAG | 4.59 | 4.82 | 2 | 6.24 | 5.54 | 4.5 | 5.93 | 2.9 | 5.21 | 3.98 | 5.16 | 3.25 | 5.67 | 10.2 | 5.29 | 2.23 | 3.4 |

Source: the supplement of paper PMC6555819
